Mtb bLac sens: beta-lactam sensitization of Mtb H37Rv, H37Rv; AID 434955, 2010; M. tuberculosis H37Rv growth with meropenem, percent inhibition; inhibition, % at 25 µM; actives 0.27% (n = 330,000); call rule not given here;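 also: growth measured after seven days incubation then overnight dye step; 0% = bacteria only wells and 100% = bacteria with antibiotic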
MazEF act: activators of E. coli MazEF toxin-antitoxin RNase, primary screen, biochemical, fluorescence, uHTS. activation, % at 20 µM. FAM/BHQ RNA-DNA oligo cleavage fluorescence, 5 h. Endoribonuclease toxin MazF (Escherichia coli (strain K12)), P0AE70. actives 0.32% (n = 350,000); in the data active = activation above about 50%
Target sequence (P0AE70 whole entry, looked up): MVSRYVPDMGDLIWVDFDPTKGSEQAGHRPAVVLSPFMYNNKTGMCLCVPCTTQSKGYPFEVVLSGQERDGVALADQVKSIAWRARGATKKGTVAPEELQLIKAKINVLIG
SARS 3CLpro inh: SARS-CoV 3CLpro protease inhibitors, primary screen, biochemical, quenched FRET; AID 1706, 2009; recombinant SARS-CoV 3CLpro, quenched FRET peptide cleavage; Replicase polyprotein 1ab (Severe acute respiratory syndrome coronavirus), P0C6X7; inhibition, % at 6 µM; actives 0.14% (n = 290,000); in the data active = inhibition above about 12%
Sa ugtP lethal: growth inhibition of ugtP-null S. aureus, primary screen, RN4220 ugtP deletion, OD600; growth inhibition, % (no concentration beside the values); 16 h; actives 0.54% (n = 330,000); in the data active = growth inhibition above about 68%;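 also: plate controls were untreated wells for no effect and antibiotic for full effect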
Sa RN4220 lethal: growth inhibition of S. aureus RN4220, primary screen, OD600 | 16 h | inhibition, % (test concentration not listed) | actives 0.33% (n = 330,000) | AID 1259311, 2017; in the data active = inhibition above about 85%;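 also: plate controls were untreated cells for no effect and reference antibiotic for full effect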
CCHF vOTU inh-1: CCHFV vOTU protease inhibitors, primary screen, biochemical, Pep-AMC substrate, fluorescence | actives 0.55% (n = 370,000) | Crimean-Congo hemorrhagic fever virus L polyprotein viral ovarian tumor (vOTU) protease … | inhibition, % at 11.5 µM; also: 0% = vehicle wells with enzyme and 100% = no enzyme wells
CCHF vOTU inh-2: CCHFV vOTU protease inhibitors, confirmation, biochemical, Pep-AMC substrate, fluorescence. Recombinant CCHFV vOTU. shares compounds with CCHF vOTU inh-1. actives 17% (n = 1,900). inhibition, % at 11.5 µM
The depositor's hits bear a star. The list is not random: actives were taken first. Their share in the collection is about 1.3%. Rule as the data show it, unless noted: active = inhibition above about 30%; inactive = the rest.

What do the screens show for `CC(C)(C)OC(=O)N1CCCC(C(=O)Nc2cccc(C(=O)NCCCCc3ccccc3)c2)C1` (configuration not stated)?
MazEF act: -3; CCHF vOTU inh-1: 35*; CCHF vOTU inh-2: -3

How did Cc1nc(Nc2nc(CSc3ccc(Cl)cc3)cc(=O)[nH]2)nc2ccccc12 do in these assays?
Mtb bLac sens: 2; MazEF act: -16; SARS 3CLpro inh: 3; Sa ugtP lethal: -6; Sa RN4220 lethal: 11; CCHF vOTU inh-1: -20

What do the screens show for `CCC=CC(=O)N1CC2(CC(c3cccc(NC(=O)COc4ccc(Cl)cc4)c3)=NO2)CC1C(N)=O` (configuration not stated)?
Sa ugtP lethal: 4; Sa RN4220 lethal: 6

What do the screens show for `CCOC(=O)C1=C(CNC(C)(C)CC(C)(C)C)NC(=O)NC1c1cccc([N+](=O)[O-])c1` (configuration not stated)?
Mtb bLac sens: -4; MazEF act: -4; SARS 3CLpro inh: 2; Sa ugtP lethal: 5; Sa RN4220 lethal: 5; CCHF vOTU inh-1: 31*; CCHF vOTU inh-2: 13

How did CCN(CC)c1ccc(C=Nn2c(C)nc3ccccc3c2=O)cc1 do in these assays?
Sa ugtP lethal: 8; Sa RN4220 lethal: 3

How did COC(=O)c1cc(NS(=O)(=O)c2ccc(N3CCC(C)CC3)c([N+](=O)[O-])c2)cc(C(=O)OC)c1 do in these assays?
Mtb bLac sens: 1; MazEF act: 4; SARS 3CLpro inh: 4; Sa ugtP lethal: 7; Sa RN4220 lethal: -10; CCHF vOTU inh-1: 34*; CCHF vOTU inh-2: -4

How did Cc1nn(-c2ccccc2)c2c1C(c1ccc(O)c(O)c1)N1C(=N2)C(Nc2ccccc2)=Nc2ccccc21 (configuration not stated) do in these assays?
Mtb bLac sens: 100; MazEF act: -13; SARS 3CLpro inh: 3; Sa ugtP lethal: 55; Sa RN4220 lethal: 12; CCHF vOTU inh-1: 7

How did CC(=NNC(=O)c1cccc(O)c1)c1ccc(NC(=O)Cc2ccccc2)cc1 do in these assays?
Sa ugtP lethal: -6; Sa RN4220 lethal: -2

Results for O=C1NC(=O)N(Cc2ccc(F)cc2)C(=O)/C1=C\c1ccc([N+](=O)[O-])s1 ?
Mtb bLac sens: 99; MazEF act: -40; SARS 3CLpro inh: 4; CCHF vOTU inh-1: 32*; CCHF vOTU inh-2: 23

How did O=C1CCN(CCc2ccccc2)CCN1C(CO)Cc1ccccc1 (configuration not stated) do in these assays?
Sa ugtP lethal: -1; Sa RN4220 lethal: -2

What do the screens show for `c1ccc(Cn2cc(CCOCc3ccccn3)c3ccccc32)cc1`?
CCHF vOTU inh-1: 32*; CCHF vOTU inh-2: -9

What do the screens show for `CN1C(=O)/C(=C/c2ccccc2F)Sc2ccc(C(=O)NCC3CCCO3)cc21` (configuration not stated)?
Mtb bLac sens: 98; MazEF act: -6; SARS 3CLpro inh: 5; Sa ugtP lethal: -4; Sa RN4220 lethal: 1; CCHF vOTU inh-1: 13

What do the screens show for `Cc1cc(NC2=CC(=O)C(=O)c3ccccc32)no1`?
MazEF act: 8; CCHF vOTU inh-1: 81*; CCHF vOTU inh-2: 96*

Results for CC1(Cc2ccc(F)cc2)C(=O)Nc2ccc(S(=O)(=O)NC3CCCCC3)cc21 (configuration not stated) ?
CCHF vOTU inh-1: 44*; CCHF vOTU inh-2: -6

Results for O=C(Nc1ccc(-c2nc3ccccc3[nH]2)cc1)c1ccc2c(c1)OCO2 ?
Mtb bLac sens: 12; MazEF act: -29; SARS 3CLpro inh: 2; Sa ugtP lethal: -9; Sa RN4220 lethal: 3; CCHF vOTU inh-1: 36*; CCHF vOTU inh-2: -39

What do the screens show for `CCn1c(O)c(C=NN=Cc2ccccc2)c2ccc(C3=NNC(=O)CC3)cc21`?
Sa ugtP lethal: -22; Sa RN4220 lethal: 13

Results for CCOC(=O)c1c(NS(=O)(=O)Cc2ccccc2)sc2c1CCCC2 ?
Mtb bLac sens: 2; MazEF act: -3; SARS 3CLpro inh: 0; Sa ugtP lethal: -19; Sa RN4220 lethal: 12; CCHF vOTU inh-1: 11

Results for CC1=NN(c2ccccc2)C(=O)C1N=Nc1ccc(C)cc1 (configuration not stated) ?
Mtb bLac sens: -6; SARS 3CLpro inh: 5; Sa ugtP lethal: 7; Sa RN4220 lethal: 1

Results for Cc1nn(-c2ccccc2)c2c1C(c1ccc([N+](=O)[O-])cc1)N1C(=N2)C(=O)Nc2ccccc21 (configuration not stated) ?
Mtb bLac sens: 91; MazEF act: 1; SARS 3CLpro inh: 2; Sa ugtP lethal: 7; Sa RN4220 lethal: -1; CCHF vOTU inh-1: -5

How did COCCN1C=C2C(=O)C(C)(OC(=O)C3CCCC3)C(=O)C(c3ccccc3)=C2C=C1CCCC(=O)OC (configuration not stated) do in these assays?
Mtb bLac sens: -1; MazEF act: -15; Sa ugtP lethal: 3; Sa RN4220 lethal: 8; CCHF vOTU inh-1: 34*; CCHF vOTU inh-2: 39*

How did Cc1ccc(O)c(C2=NNC(c3ccc(Cl)cc3)C2)c1 (configuration not stated) do in these assays?
Mtb bLac sens: -10; MazEF act: -24; SARS 3CLpro inh: 4; Sa ugtP lethal: 17; Sa RN4220 lethal: 28; CCHF vOTU inh-1: 6

Results for CCCCCCN1C[C@H](n2cc(C3CC3)nn2)[C@@H](O)C[C@@H]1c1ccc(C)cc1 ?
MazEF act: -10; CCHF vOTU inh-1: 38*; CCHF vOTU inh-2: 16

How did COC(=O)[C@]12CCCCC=C1N(CCC1=CCCCC1)C(=O)[C@H](CC(=O)NCCC(C)C)C2 do in these assays?
CCHF vOTU inh-1: 44*; CCHF vOTU inh-2: -6

What do the screens show for `CCOC(=O)CC1(C)Oc2ccccc2N1S(=O)(=O)c1ccc(C)cc1` (configuration not stated)?
CCHF vOTU inh-1: 30*; CCHF vOTU inh-2: -23

What do the screens show for `O=[N+]([O-])c1c(NCCCO)cc(SCc2ccco2)c2nonc12`?
Mtb bLac sens: 80; MazEF act: 2; SARS 3CLpro inh: 2; Sa ugtP lethal: -1; Sa RN4220 lethal: 13; CCHF vOTU inh-1: 48*; CCHF vOTU inh-2: 1

How did O=[N+]([O-])c1ccc(C[n+]2cccc3c4ccccc4ccc32)cc1 do in these assays?
Mtb bLac sens: 8; MazEF act: -21; SARS 3CLpro inh: 0; Sa ugtP lethal: -4; Sa RN4220 lethal: -3; CCHF vOTU inh-1: -15

How did CC(/C=C/c1ccccc1F)=NNC(=O)c1ccccc1 do in these assays?
Sa ugtP lethal: 6; Sa RN4220 lethal: 6

What do the screens show for `COc1ccc(/C=N/NC(=O)c2nn(-c3ccc(C)c(C)c3)c(=O)c3ccccc23)cc1`?
Mtb bLac sens: 3; MazEF act: -14; SARS 3CLpro inh: -5; CCHF vOTU inh-1: 5

Results for Cc1nc2c(OCc3ccc(C(F)(F)F)cc3)cccn2c1N(C)C(=O)CCC1CCCC1 ?
CCHF vOTU inh-1: 33*; CCHF vOTU inh-2: 4

High-throughput results as filed in PubChem.
